Out of some 1,200 compounds screened, about 85 (7%) were called active. Calls follow the shape of the full dose curve. Only a selection was taken, and actives are over-represented in it overall.
What follows are compounds tested against Beta-2 adrenergic receptor (Homo sapiens) (UniProt P07550) (assay: qHTS assay of beta-arrestin-biased ligands of beta2-adrenergic receptor: Hit Validation with GloSensor). Details: W9-Glo22F cells, GloSensor cAMP luminescence, beta2AR agonism; activation: at 46.1 µM (top of the series).
Beta-2 adrenergic receptor (Homo sapiens), sequence (P07550 whole entry, looked up): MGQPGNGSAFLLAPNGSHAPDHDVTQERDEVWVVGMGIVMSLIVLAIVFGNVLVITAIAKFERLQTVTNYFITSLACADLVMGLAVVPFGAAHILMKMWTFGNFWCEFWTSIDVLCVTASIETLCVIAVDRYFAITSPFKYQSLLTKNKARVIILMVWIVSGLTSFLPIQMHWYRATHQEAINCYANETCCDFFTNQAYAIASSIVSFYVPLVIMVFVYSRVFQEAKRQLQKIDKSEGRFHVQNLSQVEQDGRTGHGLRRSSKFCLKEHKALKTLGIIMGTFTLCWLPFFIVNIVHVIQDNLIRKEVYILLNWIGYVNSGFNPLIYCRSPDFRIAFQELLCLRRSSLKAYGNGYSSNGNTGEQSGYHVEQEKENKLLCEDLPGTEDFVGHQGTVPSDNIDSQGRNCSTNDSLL
Text: The concept of biased agonism is an emerging concept of molecular pharmacology which proposes that seven transmembrane receptors (7TMRs) or G protein-coupled receptors (GPCRs), exist in multiple signaling conformations and complexes and that ligands (either agonists or antagonists) can induce signaling biased responses for distinct signal transduction cascades.
Furthermore, accumulating evidence over the last decade has drawn attention to a novel function of beta-arrestins as signal transducers that scaffold various signaling molecules upon activation of 7TMRs. […] This beta-arrestin-biased signaling presumably leads to distinct physiological outcomes from those by G protein activation.
Additionally, the active receptor conformations which […] on this beta-arrestin signaling are likely different from those activating G protein signaling
The goal of this screening project is to discover and optimize novel beta-arrestin-biased ligands for beta2-AR signaling. A luminescent cell-based assay for beta2-AR-mediated agonism, known as the Tango assay, has been validated in which ligand binding of a recombinant beta2-AR and subsequent recruitment of a recombinant beta-arrestin lead to the release of the transcriptional activator tTA, which upregulates transcription of a tTA-responsive luciferase gene. […] After compounds were identified in this primary screen, they were tested in a counter screen that used luminescence as measure through the GloSensor reagent.
NIH Molecular Libraries Probe Production Network [MLPCN]
NIH Chemical Genomics Center [NCGC]
PI: Bryan Roth (UNC) and Bob Lefkowitz (Duke)
2 uL of W9-Glo22F cells are dispensed into a white 1536-well plate. They are incubated overnight at 37 deg C at 5% CO2. 23 nL of compounds and controls are pinned into the wells. Then 2 uL of GloSensor is added and the plate is incubated for 10 min at room temperature.The plates are then read on the ViewLux for luminescence.
For activation in this document: 0% is about no effect.
Potency is read from the fitted curve at half-maximal effect.

activation, active:
O=C(COC(=O)c1ccc(CO)cc1)NCc1cccs1 80.4%

activation, inactive:
CCNC(=S)N/N=C/c1sccc1C 0%, CCCCCCCCN1C(=O)N(C)C(N(O)C(=O)NC)C1(C)C (stereo not drawn) -2.17%, CC1(C)CC(C)(c2ccc(O)cc2O)N(c2cccc(Cl)c2)C(=S)N1 (stereo not drawn) 0.459%, COc1ccccc1N=NC1C(=O)N(C(N)=S)N=C1C (stereo not drawn) 8.6%, CCC1(C)Nc2ccccc2C(=O)N1O (stereo not drawn) -1.16%, C=C(C)C(=O)OC1(C(F)(F)F)Oc2cc(C)ccc2NC1=O (stereo not drawn) 0.306%, CCCCCOCC1CC(C/C(C)=N/NC(N)=S)C(=O)O1 (stereo not drawn) -1.16%, O=C(Oc1c(Cl)cc(Cl)c2cccnc12)c1ccco1 -2.33%, C/C(=N\NC(=S)NC(C)C)c1ccccc1OC(F)F -1.16%, CN(C)CCCn1c(SCC(=O)Nc2nccs2)nnc1-c1ccncc1 1.16%, CCOC(=O)c1cnc(-n2nc(C)cc2C)nc1NC 1.16%, CC(=O)Nc1ccc(NC(=O)Cn2nc(C(=O)Nc3ccc(C)cc3)ccc2=O)cc1 -1.16%, S=c1nc(-c2ccccc2)[nH]c2ccc(Br)cc12 0%, Cc1ccc2c(c1)[C@H]1[C@H](CO2)[C@H](c2ccccc2)[C@]2(C)C(=O)Nc3ccccc3C(=O)N12 0.459%, Cc1ccc(N(Cc2cc(=O)[nH]c3ccccc23)C(=O)c2ccco2)cc1 0%, CC(C)NC(=S)N/N=C/c1cccs1 -1.16%, CCOC(=O)N1C/C(=C\c2ccccc2)C(=O)/C(=C/c2ccccc2)C1 0.153%, CN(c1ccccc1)S(=O)(=O)c1ccc(C(=O)Nc2nccs2)cc1 0.459%, CNc1sc(C(=O)c2cccs2)c(N)c1-c1nc2ccccc2s1 -1.16%, CC(C)CC(=O)NC(=S)Nc1ccc(Cl)cn1 -2.33%, C/C(=N\NC(=O)c1c[nH]c2ccccc12)c1ccc(C)s1 0.306%, CCOC(=O)c1cnc(-n2nc(C)cc2C)nc1N(C)C -1.16%, CC(C)[C@H](NC(=O)c1ccccc1Cl)C(=O)Nc1nc(-c2ccccn2)cs1 1.16%, COC(=O)c1c(NC(=O)CS(=O)(=O)c2ccccc2)sc(C)c1C 0%, NC(=S)N/N=C/c1ccc(-c2ccc([N+](=O)[O-])cc2)o1 0%, Cc1ccc(C(=O)N/C(=C\c2ccco2)C(=O)NCCc2c[nH]c3ccccc23)cc1 0%, CCC(Sc1nc(C)cc(=O)[nH]1)C(=O)Nc1nc2c(s1)CCCC2 (stereo not drawn) 4.96%, O=C(/C=C/c1ccc(N2CCCCC2)c([N+](=O)[O-])c1)c1ccc(S(=O)(=O)N2CCCC2)cc1 0%, CCC(C)NC(=O)C1CCN(S(=O)(=O)N2CCC3(CC2)OCCO3)CC1 (stereo not drawn) -1.16%, CS/C(N)=N/N=C/c1cc(C)ccc1O -0.857%, C=CCNC(=S)N/N=C(\C)c1cccc(OC)c1 7.28%, Cc1ccc(-n2c(SCC(=O)NCc3ccco3)nc3c(sc4ccccc43)c2=O)cc1 -0.153%, S=c1[nH]c2cc(-c3ccccc3)ccc2o1 1.16%, COC(=O)c1scc(C)c1S(=O)(=O)Nc1ccc(C)cc1 -2.33%, O=C(COC(=O)c1n[nH]c(=O)c2ccccc12)NCc1ccccc1 8.45%, Cc1ccnc(NC(=O)c2c(-c3ccccc3Cl)noc2C)c1 0.153%, O=C(NC1CCCCC1)N(Cc1cc2cc3c(cc2[nH]c1=O)OCCO3)CC1CCCO1 (stereo not drawn) 1.16%, COc1ccc2cc1Oc1ccc(cc1)C[C@H]1c3cc(c(OC)cc3CCN1C)Oc1c(O)c(OC)cc3c1[C@H](C2)N(C)CC3 -1.16%, CC(c1ccccc1)n1c(-c2ccc(C(C)(C)C)cc2)n[nH]c1=S (stereo not drawn) -2.33%, COc1ccc(CN=C2NN=C(c3ccccc3)CS2)cc1 -1.16%, NC(=S)N/N=C/c1ccccc1OC(=O)c1cc2ccccc2oc1=O 1.16%, CC(/C=C/c1ccccc1)=N\NC(N)=S 0%, NC(=S)N/N=C/c1ccc(-c2ccccc2)o1 0%, Cc1ccc(NC(=S)NC(NC(=O)c2ccccc2)C(Cl)(Cl)Cl)c(C)c1 (stereo not drawn) -1.16%, N=c1n(Cc2ccccc2)c2ccccc2n1Cc1ccccc1 0.153%, Clc1ccccc1C1Nc2cccc3cccc(c23)N1 0%, CCN1CCN(C(=S)NC(=O)c2cccc(Br)c2)CC1 -1.16%, O=C(CSc1n[nH]c(=O)n1-c1cccnc1)N1CCOCC1 -1.16%, CCCNC(=O)COc1ccc2c(=O)c(Oc3ccccc3F)coc2c1 -1.16%, CCn1c(SCC(=O)N/N=C/C=C\c2ccco2)nc2ccccc21 0%, COc1cccc(C(=O)C2CCCN(Cc3cccc(-n4nc(C)cc4C)c3)C2)c1 (stereo not drawn) 12.8%, CCc1n[nH]c(=S)n1/N=C/c1ccc(N(CC)CC)cc1 -2.48%, CCNC(=S)N/N=C(\C)c1cccc(C(F)(F)F)c1 2.48%, NNc1ccc(Cl)nn1 0.306%, COC(=O)c1cc2sc(Cl)cc2n1CC(=O)Nc1ccc(OC)c(OC)c1OC 0%, CCOc1ccc(/C(CCC(=O)O)=N/NC(=S)NC(C)C)cc1 1.71%, NC(=S)N/N=C/c1ncc(C(F)(F)F)cc1Cl 6.12%, Cc1cc(-c2n[nH]c(=S)n2/N=C/C(Br)=C/c2ccccc2)n[nH]1 0%, CC(=O)Nc1ccc(S(=O)(=O)N2CCC(c3nnc(-c4ccc(C)cc4)o3)CC2)cc1 2.33%

Potency, active:
O=c1[nH]c(CSc2ccccn2)nc2c1cnn2-c1ccccc1 11.6 µM, O=C(c1ccccc1)c1ccc2nc(-c3ccco3)c(-c3ccco3)nc2c1 32.6 µM, COc1cc([N+](=O)[O-])c2nccnc2c1 16.4 µM, Cc1cc(C)nc(-n2nc(C)cc2NC(=O)CN2CCCC2)n1 20.6 µM, CCOc1ccc(C(C)=O)cc1COC(=O)c1ccc2c(c1)NC(=O)CS2 4.61 µM, COc1ccc(/C(C)=N/Nc2nc3ccccc3nc2C)cc1OC 25.9 µM, Cc1cccc(N=C2NC(=O)/C(=C/c3cccs3)S2)c1 1.03 µM, COc1cc(/C=C2\CC/C(=C\c3ccc(OCCO)c(OC)c3)C2=O)ccc1OCCO 18.4 µM, O=C1c2ccccc2-c2onc3ccc(Oc4ccccc4)c1c23 13 µM, CC(=C/c1ccccc1)/C=N/n1c(C)n[nH]c1=S 25.9 µM, COc1ccc(-c2cc(C(F)(F)F)nc(SCC(=O)NCc3ccco3)n2)cc1OC 13 µM, N/C(=C\C(=O)c1cc(Cl)ccc1O)C(Cl)(Cl)Cl 23.1 µM, O=C1NC(=NCc2ccccc2)S/C1=C/c1ccc(O)cc1 23.1 µM

Source: PubChem BioAssay AID588790 (National Center for Advancing Translational Sciences (NCATS), 2011)
